Assay results: PubChem BioAssay (NCI)
The panel holds about 79,000 compounds, 15% with a hit somewhere; the sample as a whole holds those more often. Calls of active or inactive are those of the source. Rule as the data show it: active = growth inhibition above about 70%; inactive = the rest.

Legend:
[1] = NCI Yeast Anticancer Drug Screen. Data for the rad50 strain (AID 155);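 also: 0% = growth of vehicle-only cultures of the same strain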; details: S. cerevisiae rad50 strain growth inhibition; at 50.0 µM; hits give high values
Method in brief: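 Yeast carrying a defined DNA repair defect were exposed to test compounds, and growth was compared with vehicle-treated controls to give percent inhibition.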

[2] = NCI Yeast Anticancer Drug Screen. Data for the mec2-1 strain (AID 157); details: S. cerevisiae mec2-1 strain, at 50.0 µM, hits give high values
Method in brief: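 Strain: mec2-1 (DNA repair/cell cycle alteration). Compound exposure, then growth measured; inhibition expressed relative to vehicle.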

[3] = NCI Yeast Anticancer Drug Screen. Data for the sgs1 mgt1 strain (AID 161);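 also: 0% = growth of cultures given vehicle only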; details: S. cerevisiae sgs1 mgt1 strain, at 50.0 µM, hits give high values
Method in brief: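 Mutant yeast exposed to compound; growth scored against vehicle-only wells.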

[4] = NCI Yeast Anticancer Drug Screen. Data for the cln2 rad14 strain (AID 165);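 also: 0% = growth equal to vehicle treated cultures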; details: S. cerevisiae cln2 rad14 strain, at 50.0 µM, hits give high values
Method in brief: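 Compounds are applied to the cln2 rad14 yeast strain, and growth is then compared with that of vehicle-treated cultures to give inhibition.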

[5] = NCI Yeast Anticancer Drug Screen. Data for the bub3 strain (AID 167); details: S. cerevisiae bub3 mutant strain, at 50.0 µM, hits give high values
Method in brief: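 Compounds were applied to a genetically altered yeast strain carrying a cell-cycle control defect. Growth inhibition was scored against vehicle-treated controls.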

[6] = NCI Yeast Anticancer Drug Screen. Data for the mlh1 rad18 strain (AID 175); details: S. cerevisiae mlh1 rad18 strain growth inhibition; at 50.0 µM; hits give high values
Method in brief: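 Read-out is yeast growth inhibition, calculated against vehicle-only controls. The compound was applied to a strain engineered with DNA damage repair alterations.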

Measured: growth inhibition

CC(C)N1CCC(OC(=O)Nc2ccccc2)C1 (stereo not given)
inactive: [1] 3.85% | [2] 5.6% | [3] -7.75% | [4] -27.1% | [5] -14.5% | [6] 8.35%

CCOC(C)C1C2CCCCC21 (stereo not given)
inactive: [1] 2.1% | [2] 0.75% | [3] 6.2% | [4] -54% | [5] 4.85% | [6] 8.75%

CCOC(=O)/C=C1\CCCC12OCCO2
inactive: [1] 29.2% | [2] -3.65% | [3] 3.1% | [4] 19.2% | [5] -5.75% | [6] -6.1%

CCOC(=O)SC1=NC(C)=CC(C)(C)S1
inactive: [1] 2.4% | [2] 6.55% | [3] 18.6% | [4] -10.9% | [5] -3.7% | [6] -4.7%

CC(N)(Cc1c[nH]c2ccccc12)C(=O)O (stereo not given)
inactive: [1] -13.3% | [2] -43.5% | [3] -16.1% | [4] -26.9% | [5] -15.8% | [6] -19.4%

CC(=O)Cc1ccc([N+](=O)[O-])cc1
inactive: [1] -0.1% | [2] -9.25% | [3] -15.9% | [4] -41.7% | [5] 4.15% | [6] 12.2%

COc1cc(OC)c(C(=O)/C=C/c2ccncc2)cc1C(=O)O
inactive: [1] 10.1% | [2] -14.6% | [3] 16.2% | [4] 13.3% | [5] 19.6% | [6] -5.85%

CN(C)/C(=N/C(=O)Nc1ccccc1)SCc1ccccc1
inactive: [1] -10.5% | [2] -3.9% | [3] 0.45% | [4] -32% | [5] -9.1% | [6] -1.2%

CC1=C(c2cc(C(=O)Nc3nccs3)nc(NC#N)n2)Sc2ccccc2N1
inactive: [1] -9.2% | [2] 5.4% | [3] -8.65% | [4] 15.2% | [5] 4.5% | [6] 10.3%

Cc1nn2c(c1C#N)NNc1c-2sc(=N)nnc1=O
inactive: [1] -1.6% | [2] 0.5% | [3] 13.5% | [4] -4.4% | [5] -9.4% | [6] 15.6%

CC(=O)NC(Cc1c[nH]c2ccccc12)C(=O)Oc1ccc([N+](=O)[O-])cc1 (stereo not given)
inactive: [1] -9.2% | [2] 23.1% | [3] 24.6% | [4] 13.1% | [5] 9.3% | [6] 17.6%

CC(=O)[C@H]1CC[C@@H]2[C@]1(C)CC=C1[C@]23C=C[C@]2(C[C@@H](O)CC[C@]12C)C(C(=O)O)C3C(=O)O (stereo not given in full)
inactive: [1] 2.35% | [2] -18% | [3] -39.7% | [4] 4.2% | [5] -13.1% | [6] 7.25%

O=C(O)C(O)(O)C(=O)O
inactive: [1] -2.9% | [2] -11.2% | [3] -12.6% | [4] 22.6% | [5] 5.8% | [6] -4.05%

COC(CN1C=C(Sc2ccccc2)CC1)OC
inactive: [1] 49.2% | [2] 24.2% | [3] 32.3% | [4] 13% | [5] 27.5% | [6] 56.2%

COC(=O)C1CCc2c(ccc3cc(OC)ccc23)C1(C)C(=O)OC (stereo not given)
inactive: [1] -14.5% | [2] -7.65% | [3] -7.4% | [4] -40.1% | [5] -2.2% | [6] -10.2%

N=C1C(=O)C(=N)c2ccccc2-c2ccccc21
inactive: [1] -31% | [2] -48.8% | [3] -14.7% | [4] -0.05% | [5] -36.6% | [6] -23.9%

CN1C(=O)CCSC1=S
inactive: [1] 3.55% | [2] -12.1% | [3] -4.7% | [4] -18.6% | [5] 14.4% | [6] -2.05%

Cc1noc2c1NC(=O)OCC2
inactive: [1] 2.9% | [2] 1.45% | [3] -3.85% | [4] -2% | [5] 10.6% | [6] -15.1%

Cc1ccc(O)c(C2C=CCC2)c1 (stereo not given)
inactive: [1] 8.6% | [2] -7.25% | [3] 22.8% | [4] 7.5% | [5] -1.35% | [6] 4.2%

COC(=O)CCC(=O)c1cc(OC)c2cc3ccccc3cc2c1OC
inactive: [1] 9.2% | [2] -10.4% | [3] -2.55% | [4] 5.75% | [5] -17.4% | [6] -15.6%

C[Si](C)(C)c1ccc(CC2(Cc3ccc([Si](C)(C)C)cc3)CCNC2)cc1
inactive: [1] -32.9% | [2] -39% | [3] -19.9% | [4] 3.75% | [5] -10.2% | [6] -25.9%

COc1cc([N+](=O)[O-])c(C)cc1Br
inactive: [1] 3.55% | [2] 3.75% | [3] 4.45% | [4] -18.3% | [5] -10.5% | [6] 9.45%

C=C1C(=O)C23C(O)CC4C(C)(C)[C@@H](OC(C)=O)CCC4(C)[C@]2(O)CCC1[C@@H]3O (stereo not given in full)
inactive: [1] 46.8% | [2] 48.9% | [3] 44.9% | [4] 40.1% | [6] 67%
active: [5] 70.5%

CCO/C=C(/C#N)C(=O)OCC
inactive: [1] -6.8% | [2] -11.9% | [3] -20.3% | [4] -27.6% | [5] -14.3% | [6] 0.85%

Cc1ccc(S(=O)(=O)NNc2nc(N3CCCCC3)nc(N3CCCCC3)n2)cc1
inactive: [1] -1.25% | [2] -2.4% | [3] 8.2% | [4] -17.9% | [5] -4.85% | [6] 19.6%

CCOc1ccc(NC(=O)c2cccc(C(=O)Nc3ccc(OCC)cc3)c2)cc1
inactive: [1] -13.8% | [2] -12.3% | [3] -8.15% | [4] -20.9% | [5] -5.35% | [6] -0.7%

COc1cc2c(c(O)c1OC)C(=O)[C@@H]1CCC(=O)N1C2c1ccccc1 (stereo not given in full)
inactive: [1] 19.1% | [2] 2.7% | [3] 19.4% | [4] 13.1% | [5] 11.3% | [6] -18.4%

C=CCOC(=O)/C=C\c1ccccc1OC
inactive: [1] 23.9% | [2] 6.45% | [3] 16.6% | [4] -39.9% | [5] 14.8% | [6] -3.3%

C[C@@H]1CC[C@]2(C(=O)O)CC[C@]3(C)C(=CC[C@@H]4[C@@]5(C)CC[C@H](O)C(C)(C)[C@@H]5CC[C@]43C)[C@@H]2[C@]1(C)O
inactive: [1] 27.1% | [2] 38.5% | [3] 2.75% | [4] 13.5% | [5] 26.4% | [6] -65%

O=[N+]([O-])c1ccccc1-c1ccccc1[N+](=O)[O-]
inactive: [1] 24.7% | [2] 16.3% | [3] 33.8% | [4] 10% | [5] -24.4% | [6] -10.8%

CC(=O)N1CCCCCC1=O
inactive: [1] -30.3% | [2] -16.9% | [3] 25.4% | [4] -7.55% | [5] 1.95% | [6] -26.8%

CC1=NN(C(=O)CC(=O)N(C(=O)c2ccccc2Cl)c2ccc(C)cc2)C(=O)C1N=Nc1ccc([N+](=O)[O-])cc1 (stereo not given)
inactive: [1] 46.2% | [2] 29.9% | [3] 47.5% | [4] 27.3% | [5] 54.1% | [6] 46.1%

O=c1c(SCc2ccc(Cl)cc2Cl)c(SCc2ccc(Cl)cc2Cl)cnn1-c1ccccc1
inactive: [1] 16.8% | [2] -1.4% | [3] 7.3% | [4] 23.9% | [5] 1.05% | [6] 4.05%

CNc1ncn(-c2c(C)cccc2C)c(=O)n1
inactive: [1] -2.5% | [2] -3.6% | [3] 8.85% | [4] -15.8% | [5] -2.65% | [6] 4.05%

C/C(=N\NC(=S)N1CCCC1)c1ccc[nH]1
inactive: [1] -6.55% | [2] 3.05% | [3] -0.05% | [4] -11.6% | [5] -7.75% | [6] -2.3%

CS/C(=C\c1ccc2cc(C)ccc2[n+]1C)N1CCOCC1
inactive: [1] 7.25% | [2] -3.85% | [3] -16% | [4] -2.05% | [5] -45.6% | [6] -56.5%

C/C(CC(O)(C(F)(F)Cl)C(F)(F)Cl)=N\Nc1ccccc1
inactive: [1] 28% | [2] 15.1% | [3] 6.55% | [4] 28.1% | [5] -0.9% | [6] 17.5%

O=C(Nc1ccccc1)OCc1cnc2ccccc2c1
inactive: [1] 6.05% | [2] -22.6% | [3] 9.2% | [4] -9.4% | [5] 3.05% | [6] -2.8%

Cc1c(C(=O)O)c2cc3ccccc3cc2c(=O)n1C
inactive: [1] -22.1% | [2] -34.6% | [3] -10.1% | [4] -40.6% | [5] -23.9% | [6] -35%

CC(=NC1CCCCC1)c1ccccc1O
inactive: [1] 24.4% | [2] -11.1% | [3] -3.35% | [4] -23.9% | [5] 13.6% | [6] 16.8%

O=C(Nc1ccc(Br)cn1)c1sc2ccccc2c1Cl
inactive: [1] 8.2% | [2] -9.7% | [3] 26.6% | [4] 19.4% | [5] 16.4% | [6] 14.2%

CC(=O)/C=C/CCC(=O)/C=C/C(=O)OC(CCC(=O)/C=C/C(=O)O)CC(C)=O (stereo not given)
inactive: [1] -5.25% | [2] -30.4% | [3] -18.4% | [4] 19.1% | [5] -24.1% | [6] -5.95%

O=C(O)CCCCC1CCSS1 (stereo not given)
inactive: [1] 32.2% | [2] 15.8% | [3] 46% | [4] 20.1% | [5] 25.5% | [6] 20.9%

CC(Cc1ccccc1)NC(=O)CCCN1C(=O)c2ccccc2C1=O (stereo not given)
inactive: [1] -2.55% | [2] 1% | [3] -10.7% | [4] -37.8% | [5] 6.4% | [6] -5.15%

Cc1ccc(C(C)(C)C)c2oc(=O)cc(C)c12
inactive: [1] 20.2% | [2] 8.75% | [3] 12.9% | [4] 5% | [5] 5.05% | [6] 19.8%
